Assay results reported in PubChem BioAssay (NCI).
Compounds without any hit were thinned out: in the full panel of roughly 79,000, 15% have a hit. The source made the active and inactive calls. Rule as the data show it: active = growth inhibition above about 70%; inactive = the rest.

Key:
[1] = NCI Yeast Anticancer Drug Screen. Data for the rad52 strain (AID 147);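 also: 0% = growth of vehicle-treated control cultures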; settings: S. cerevisiae rad52 mutant growth inhibition, hits give high values
Procedure, shortened: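 Vehicle-treated cultures served as the reference for growth inhibition of compound-exposed yeast bearing a DNA repair mutation.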

[2] = NCI Yeast Anticancer Drug Screen. Data for the wt1 strain (AID 149);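 also: 0% = growth of vehicle-treated wt1 cultures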; settings: S. cerevisiae wt1 strain (SPY 50644) growth inhibition, hits give high values
Procedure, shortened: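 Measured: growth of wt1 yeast under compound versus vehicle treatment, reported as inhibition.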

[3] = NCI Yeast Anticancer Drug Screen. Data for the rad50EPP+ strain (AID 151);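 also: 0% = growth of vehicle-treated control cultures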; settings: S. cerevisiae rad50 mutant strain, hits give high values
Procedure, shortened: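 In this screen, rad50EPP+ yeast were exposed to compounds. Growth inhibition was scored against vehicle-treated controls.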

[4] = NCI Yeast Anticancer Drug Screen. Data for the mgt1 strain (AID 153); settings: S. cerevisiae mgt1 mutant growth inhibition, hits give high values
Procedure, shortened: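 mgt1 strain exposed; growth vs vehicle control recorded as inhibition.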

[5] = NCI Yeast Anticancer Drug Screen. Data for the rad50 strain (AID 155);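 also: 0% = growth of vehicle-only cultures of the same strain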; settings: S. cerevisiae rad50 strain growth inhibition, hits give high values
Procedure, shortened: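 Growth of the mutant yeast was measured after compound exposure and referenced to vehicle-treated cultures.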

[6] = NCI Yeast Anticancer Drug Screen. Data for the mec2-1 strain (AID 157); settings: S. cerevisiae mec2-1 strain, hits give high values
Procedure, shortened: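 Vehicle-treated cultures served as reference for growth inhibition of compound-exposed mec2-1 yeast.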

[7] = NCI Yeast Anticancer Drug Screen. Data for the rad14 strain (AID 159);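 also: 0% = growth of vehicle-treated control cultures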; settings: S. cerevisiae rad14 strain growth inhibition, hits give high values
Procedure, shortened: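 Here, inhibition of yeast growth was measured after compound exposure, using a strain with a genetic defect in DNA damage repair and vehicle-treated cultures as the reference.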

[8] = NCI Yeast Anticancer Drug Screen. Data for the sgs1 mgt1 strain (AID 161);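 also: 0% = growth of cultures given vehicle only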; settings: S. cerevisiae sgs1 mgt1 strain, hits give high values
Procedure, shortened: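 Mutant yeast exposed to compound; growth scored against vehicle-only wells.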

[9] = NCI Yeast Anticancer Drug Screen. Data for the CLN2oe strain (AID 163);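 also: 0% = growth of vehicle-only control cultures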; settings: S. cerevisiae CLN2oe strain, hits give high values
Procedure, shortened: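 Inhibition relative to vehicle-treated yeast is reported. Cells: strain with genetic alteration in cell-cycle control, grown with compound.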

[10] = NCI Yeast Anticancer Drug Screen. Data for the cln2 rad14 strain (AID 165);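 also: 0% = growth equal to vehicle treated cultures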; settings: S. cerevisiae cln2 rad14 strain, hits give high values
Procedure, shortened: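 Each compound was tested on cln2 rad14 yeast. Inhibition of growth was calculated against vehicle-exposed controls.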

[11] = NCI Yeast Anticancer Drug Screen. Data for the bub3 strain (AID 167); settings: S. cerevisiae bub3 mutant strain, hits give high values
Procedure, shortened: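 Whole-cell yeast assay. The mutant strain was incubated with compounds, and growth inhibition was determined by comparison with vehicle-treated cells.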

[12] = NCI Yeast Anticancer Drug Screen. Data for the wt2 strain (AID 169);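 also: 0% = growth of vehicle-treated yeast cultures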; settings: S. cerevisiae wt2 strain growth inhibition, hits give high values
Procedure, shortened: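 Inhibition of yeast growth was determined after compound treatment, normalised to controls receiving only vehicle.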

[13] = NCI Yeast Anticancer Drug Screen. Data for the mlh1 strain (AID 171);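 also: 0% = growth of vehicle-treated control cultures of the same strain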; settings: S. cerevisiae mlh1 strain growth inhibition, hits give high values
Procedure, shortened: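 Vehicle-normalised growth inhibition of a repair- or checkpoint-altered yeast strain following compound treatment.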

[14] = NCI Yeast Anticancer Drug Screen. Data for the sgs1 strain (AID 173);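 also: 0% = growth of vehicle-only control cultures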; settings: S. cerevisiae sgs1 mutant, hits give high values
Procedure, shortened: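 Screen format: yeast with repair or checkpoint alterations, compound exposure, growth read relative to vehicle.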

[15] = NCI Yeast Anticancer Drug Screen. Data for the mlh1 rad18 strain (AID 175); settings: S. cerevisiae mlh1 rad18 strain growth inhibition, hits give high values
Procedure, shortened: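 Vehicle-treated cultures served as the reference for growth inhibition in a yeast strain carrying DNA damage repair alterations exposed to each compound.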

[16] = NCI Yeast Anticancer Drug Screen. Data for the rad18 strain (AID 177); settings: S. cerevisiae rad18 mutant growth inhibition, hits give high values
Procedure, shortened: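 Test articles were incubated with altered yeast defective in DNA damage repair. Results are given as inhibition of growth versus vehicle.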

[17] = at 5.0 µM (retest, dose inferred, filed as 0.5)
[18] = at 50.0 µM (retest, dose inferred, filed as 5.0)

Measured: growth inhibition

CN(C)Cc1cc(N=Nc2ccc(Cl)cc2)cc(CN(C)C)c1O
inactive: [1]; at 1.2 µM 8% | [1]; at 3.7 µM 8% | [1]; at 11.0 µM 8% | [1]; at 33.0 µM 16% | [1]; at 100.0 µM 58% | [2]; at 1.2 µM 5% | [2]; at 3.7 µM 4% | [2]; at 11.0 µM 8% | [2]; at 33.0 µM 12% | [2]; at 100.0 µM 63% | [3]; at 1.2 µM -3% | [3]; at 3.7 µM -1% | [3]; at 11.0 µM 15% | [3]; at 33.0 µM 43% | [4]; at 1.2 µM 13% | [4]; at 3.7 µM 12% | [4]; at 11.0 µM 13% | [4]; at 33.0 µM 26% | [4]; at 100.0 µM 13% | [5]; at 1.2 µM 9% | [5]; at 3.7 µM 7% | [5]; [17] -15% | [5]; at 11.0 µM 8% | [5]; at 33.0 µM 10% | [5]; at 50.0 µM 56.8% | [5]; at 100.0 µM 25% | [6]; at 1.2 µM 15% | [6]; at 3.7 µM 17% | [6]; [17] -5% | [6]; at 11.0 µM 16% | [6]; at 33.0 µM 14% | [6]; [18] 47% | [6]; at 100.0 µM 15% | [7]; at 1.2 µM 12% | [7]; at 3.7 µM 13% | [7]; at 11.0 µM 10% | [7]; at 33.0 µM 11% | [7]; at 100.0 µM 34% | [8]; [17] 1% | [8]; [18] 46% | [9]; at 1.2 µM 23% | [9]; at 3.7 µM 22% | [9]; at 11.0 µM 26% | [9]; at 33.0 µM 26% | [9]; at 100.0 µM 18% | [10]; [17] 39% | [10]; at 50.0 µM 44% | [11]; at 1.2 µM 4% | [11]; at 3.7 µM 2% | [11]; [17] 12% | [11]; at 11.0 µM 2% | [11]; at 33.0 µM 5% | [11]; at 100.0 µM 3% | [12]; at 1.2 µM 5% | [12]; at 3.7 µM 5% | [12]; at 11.0 µM 8% | [12]; at 33.0 µM 15% | [13]; at 1.2 µM 14% | [13]; at 3.7 µM 12% | [13]; at 11.0 µM 12% | [13]; at 33.0 µM 10% | [13]; at 100.0 µM 18% | [14]; at 1.2 µM 4% | [14]; at 3.7 µM 8% | [14]; at 11.0 µM 15% | [14]; at 33.0 µM 26% | [15]; [17] 4% | [16]; at 1.2 µM 7% | [16]; at 3.7 µM 8% | [16]; at 11.0 µM 25% | [16]; at 33.0 µM 15% | [16]; at 100.0 µM 34%
active: [3]; at 100.0 µM 91% | [5]; [18] 73% | [6]; at 50.0 µM 88.9% | [8]; at 50.0 µM 95.2% | [10]; [18] 98% | [11]; [18] 73% | [11]; at 50.0 µM 91.2% | [12]; at 100.0 µM 80% | [14]; at 100.0 µM 95% | [15]; [18] 96% | [15]; at 50.0 µM 90.2%
